According to PubChem BioAssay (NCI):
About 83,000 compounds went through this panel and 20% of them were active in at least one assay; those are over-represented in the sample as a whole.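 Note: values are percent growth. 100 is the growth of untreated cells, values between 100 and 0 indicate rising inhibition; between -100 and 0 indicates cell death.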 Values without a mark were called inactive. The source made the active and inactive calls.

What follows are compounds tested on OVCAR-5 ovarian (assay: NCI-60 one-dose screen, 48 h (100 = growth as untreated, 0 = no growth, -100 = all killed)). Settings: 10 µM unless noted.
Method: Growth inhibition of the OVCAR-5 human tumor cell line is measured as a screen for anti-cancer activity. Cells are grown in 96 well plates and exposed to the test compound for 48 hours. Compounds are tested at a single concentration, which is 10^-5 M for most compounds. The reported endpoint is percent growth (GI% or GIPRCNT), where numbers from 0 - 100% represent growth inhibition, and numbers from -100% - 0 represent cell death. For example, a value of 40 represents 60% growth inhibition. A value of 0 means no net growth occurred over the course of the experiment. A value of -40 indicates 40% of cells at the beginning of the experiment died by the end of the experiment. A value of -100 means all cells are dead at the end of the experiment.
NCI-60 Human Tumor Cell Lines Screen was performed using the standard one-dose NCI protocol, which is described in more detail at https://dtp.cancer.gov/discovery_development/nci-60/default.htm.
Compounds with GIPRCNT values below 10 were considered active. Activity score was based on GIPRCNT using the following formula: […]
Score is 0 for GIPRCNT values of 100 or above, 50 for GIPRCNT values of 0, and 100 for GIPRCNT values of -100.

SMILES | growth
CCCCNC(=O)Oc1ccc(/C(=C(/CC)Cc2ccccc2)c2ccc(OCCN3CCCCCC3)cc2)cc1 | 73.6%
CCCCOC(=O)OCc1cc(=O)c(O)co1 | 102%
CC(=O)Cc1nsc(NC(=O)c2cc(-c3cc(Cl)cc(Cl)c3)oc2C)n1 | 104%
Nc1c(C(=O)Nc2ccncc2)sc2nc3c(cc12)CCCCCC3 | 90.7%
C=CCn1c(SCC(=O)Nc2ccc(C(=O)/C=C/c3cc4cc(OC)ccc4nc3Cl)cc2)nnc1-c1ccc(Br)cc1 | 99.2%
CCn1c(=S)[nH]c2c(=O)n(C)c(=O)n(C)c21 | 104%
COc1cc2c(c(OC)c1OC)C(=O)CC(c1cccc(NC(=O)c3ccc(Br)cc3)c1)O2 (stereo not given) | 95.4%
CC(C)n1cnc2c(=S)nc[nH]c21 | 121%
O=S(=O)(Nc1ccc(Cl)cc1)c1ccc(-c2cnc(C3CC3)o2)cc1 | 43.9%
Cc1ccc(Sc2nnc(/N=C3\C(=O)Nc4ccccc43)s2)cc1 | 102%
COc1cc(/C=C\c2cc(/C=C\c3ccc(O)c(OC)c3)n(C(=O)COc3ccc(Cl)cc3Cl)n2)ccc1O | 56.7%
COC(=O)c1c2c(c[n+]([O-])c1C)C(=O)C(NCc1ccccc1)=CC2=O | -79.9% (active)
CCCCCCCCn1ccc2cc(NC(=O)CN3CCN(c4nc(C)cc(Cl)n4)CC3)ccc21 | 102%
CS(=O)(=O)C1=CN(CCO)C(=O)N2CCCN=C12 | 99.4%
CCCNC(=O)Oc1ccc(/C(=C(/C)Cc2ccc(OC)cc2)c2ccc(OCCCN(C)C)cc2)cc1 | 94%
C#CCn1cnc2c(Nc3cccc(NC(=O)C=C)c3)ncnc21 | 82%
C#Cc1cccc(Nc2ncnc3ccc(-c4cncc(NS(C)(=O)=O)c4)cc23)c1 | 21.9%
O=C(/C=C/c1ccc(Cl)cc1)c1cccc(Nc2nc(Nc3ccccc3)nc(Nc3ccccc3)n2)c1 | 92.9%
CCN(CC)C(=S)SC(SC(=S)N(CC)CC)C(=O)c1nnn(-c2ccc([N+](=O)[O-])cc2)c1C | 106%
CC12CCC3c4ccccc4CCC3(CO1)C2 (stereo not given) | 96.3%

SMILES | growth
CC1(C)CC2=C3C=C[C@@H]4[C@@]5(C)CCC(=O)C(C)(C)[C@@H]5CC[C@@]4(C)[C@]3(C)CC[C@@]2(C(=O)O)CC1=O | 93.2%
COc1ccc2c3c([nH]c2c1)C(=O)c1nc(C)ccc1C3=O | 85%
N#CC1=C(N)Oc2c(sc3c(F)cccc23)C1c1ccc(F)cc1 (stereo not given) | 61.5%
Cc1ccc2c(n1)C(=O)c1[nH]c3ccccc3c1C2=O | 67.9%
COC(=O)[C@H]1CCCN1C[C@@H](O)CN1C(=O)/C(=C\c2cc(OC)c(OC)c(OC)c2)c2ccccc21 | 123%
Cc1ccc(C(C(N)=O)C(C(N)=O)c2ccccc2)cc1 (stereo not given) | 114%
Cn1cc(-c2nonc2-c2c[nH]c3ccc(Br)cc23)c2cc(Br)ccc21 | 37.6%
O=C(O)c1ccc(-n2cc(/C=N/Nc3ccc(F)cc3)c(-c3cc4ccccc4oc3=O)n2)cc1 | 82.4%
Cc1c(-n2nnc(-c3nc4ccccc4s3)c2N)c(=O)n(-c2ccccc2)n1C | 92.8%
O=C(O)/C(=C\c1ccc(Cl)cc1)c1ccc(Cl)cc1 | 74.1%
O=C(Nc1nc2ccc(F)cc2s1)c1cccnc1Nc1ccc(Cl)cc1 | 90.9%
CS(=O)(=O)Nc1cc(-c2ccc3ncnc(Nc4ccc5c(cnn5Cc5ccccn5)c4)c3c2)cnc1Cl | 68.5%
COc1ccc2c(c1)c(-c1noc(C(=O)c3cn(C)c4ccc(Br)cc34)n1)cn2C | 107%
COc1ccc(/C=C2\COc3ccc(O)c(O)c3C2=O)cc1 | -12.3% (active)
O=C1c2cc(Cl)ccc2S(=O)(=O)c2c(NCCCNCCO)nc3ccccc3c21 | -18% (active)
Cc1ccc(Sc2oc(-c3ccc(C)cc3)nc2[P+](c2ccccc2)(c2ccccc2)c2ccccc2)cc1 | 7.79% (active)
CC(C)N1CN2C(=S)NC3C2N(C1)C(=S)N3C (stereo not given) | 107%
CCOC(=O)c1cc(C(=O)c2cc(OC)c(OC)c(OC)c2)n2ccc(-c3ccncc3)cc12 | 113%
N#CC1CCc2c(c(-c3cn[nH]c3C(F)(F)F)nc3c(F)cc4[nH]ncc4c23)C1 (stereo not given) | 63.2%
C=C1CC[C@@H]2[C@](C)(COC(C)=O)[C@H](OC(C)=O)CC[C@@]2(C)[C@@H]1CC(Sc1ccccc1)C1=CCOC1=O (stereo not given in full) | 39.8%
